The text below walks through data of PubChem BioAssay (NCI).

Common to all, as to assay: NCI-60 one-dose screen, 48 h (100 = growth as untreated, 0 = no growth, -100 = all killed)
Common to all, as to details: 10 µM unless noted

Experiment [1] relates to NCI-H23 lung.
For experiment [2], the system named is NCI-H226 lung.
For experiment [3], the system named is NCI-H322M lung.
Experiment [4] deals with HOP-62 NSCLC.
For experiment [5], the system named is NCI-H460 lung.
The subject of experiment [6] is NCI-H522 lung.
For experiment [7], the system named is A549/ATCC NSCLC.
Experiment [8] concerns 786-0 renal.
Experiment [9] concerns COLO 205 colon.
Experiment [10] concerns DU-145 prostate.
The subject of experiment [11] is K-562 leukemia.
Experiment [12] deals with MALME-3M melanoma.
The test system of experiment [13] is MDA-MB-231 breast.
The test system of experiment [14] is RXF 393 renal.
Experiment [15] deals with SF-268 CNS.
Experiment [16] deals with SF-295 CNS.
The test system of experiment [17] is SF-539 CNS.
The subject of experiment [18] is UACC-257 melanoma.
Experiment [19] has as its system M14 melanoma.

Each structure is given as a SMILES string. The panel holds about 83,000 compounds, 20% with a hit somewhere; the sample as a whole holds those more often.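 The endpoint reported here, percent growth, reads 100 for growth as untreated, 0 for no net growth and -100 for all cells dead.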 Values without a mark were called inactive. Activity calls are given as the source filed them. The calls were made as follows: active = growth percent below 10; inactive = the rest.

Turning to `C[C@@H]1N=C(c2ccc3ccccc3c2)Nc2nc3ccccn3c2C1=O`, the growth was 46.1% in experiment [1]; 64.5% in experiment [2]; 73.2% in experiment [3]; 36.7% in [4]; 15.2% in experiment [5]; 29.4% in experiment [6]. Further, the growth in experiment [7] is 39.5%; in experiment [8], 69.3%; in experiment [9], 22.8%; in [10], 73.3%; in experiment [11], 27.6%; in experiment [12], 42.3%. The growth is 52.5% in [13]; 49.9% in experiment [14]; 58% in [15]; 14.9% in [16]; 37.2% in experiment [17]; 40.9% in [18]. Moreover, the growth in [19] is 19.8%.
For `Clc1ccc(-c2cnc3c(-c4ccnc(N5CCNCC5)c4)cnn3c2)cc1`, the growth in experiment [1] was -12.3% (active); in experiment [2], 115%; in [3], 23.2%; in experiment [4], -37.8% (active); in experiment [5], -39.8% (active); in experiment [6], -53.8% (active). Also, the growth in experiment [7] is 16.7%; in experiment [8] it was -70% (active); in experiment [9] it was -57.7% (active); in experiment [10] it was 27.6%; in [11], -13.5% (active); in experiment [12] it was -37.5% (active). Moreover, the growth in [13] was -23.3% (active); in [14], -32.6% (active); in experiment [15], -16.2% (active); in experiment [16] it was 34.9%; in experiment [17], -82.4% (active); in experiment [18], -60% (active). For the same compound, the growth in [19] was -78.8% (active).
As for `CCCCc1nc(Cl)c(C2CC(c3ccc(S(N)(=O)=O)cc3)=NN2c2cc(Cl)cc(Cl)c2)[nH]1` (configuration not stated), the growth is 51.9% in experiment [1]; 39% in [2]; 77.7% in experiment [3]; 61.8% in experiment [4]; 13.9% in experiment [5]; 22.7% in experiment [6]. In addition, the growth in experiment [7] is 36.5%; in experiment [8], 53.6%; in experiment [9], 32.2%; in [10], 70.8%; in experiment [11], 16%; in [12] it was 65.3%. In addition, the growth in [13] is 35.2%; in experiment [14], 48.4%; in experiment [15] it was 49.4%; in [16], 50.3%; in [17], 91.4%; in experiment [18], 55.4%. Further, the growth in experiment [19] is 18.7%.
Regarding `COc1ccc2nc3cc(Cl)ccc3c(NC(=O)CSc3ccc(Cl)cc3)c2c1`, the growth in experiment [1] was -90% (active); in [2] it was -44.4% (active); in [3], -90.1% (active); in [4], -99.5% (active); in experiment [5] it was -84.4% (active); in experiment [6], -96.5% (active). The growth in experiment [7] was -69.4% (active); in [8], -98.2% (active); in experiment [9], -20.1% (active); in [10], -98.3% (active); in experiment [11], -3.86% (active); in experiment [12] it was -77.1% (active). Besides, the growth is -69.3% (active) in experiment [13]; -99.1% (active) in [14]; -88.9% (active) in experiment [15]; -86.2% (active) in experiment [16]; -91.9% (active) in [17]; -90% (active) in [18]. In addition, the growth in [19] is -97.4% (active).
Take `Oc1ccc(-c2nnc3c4[nH]ccc4ncn23)cc1`: the growth in experiment [1] is 91.5%; in experiment [2], 100%; in [3], 98.2%; in [4], 100%; in [5], 90.1%; in experiment [6] it was 81.5%. In addition, the growth was 93.7% in experiment [7]; 95.6% in experiment [8]; 105% in experiment [9]; 97.2% in experiment [10]; 98.4% in experiment [11]; 94.5% in experiment [12]. Moreover, the growth in [13] was 92%; in experiment [14], 113%; in [15], 103%; in experiment [16], 101%; in experiment [17], 101%; in [18], 117%. For the same compound, in [19], the growth is 104%.
As to `CCOc1cc(/C=N\NC(=O)C[N+](C)(C)C)ccc1O`, the growth in experiment [1] was 104%; in experiment [2], 97.5%; in experiment [3] it was 123%; in experiment [4] it was 115%; in experiment [5], 114%; in experiment [6], 104%. Moreover, the growth in [7] was 105%; in experiment [8], 113%; in experiment [9] it was 119%; in experiment [10] it was 116%; in [11], 73.4%; in experiment [12], 115%. Moreover, the growth in experiment [13] was 127%; in experiment [14] it was 120%; in experiment [15], 109%; in experiment [16], 111%; in [17] it was 120%; in [18], 112%. Further, the growth in [19] is 118%.
With `CC(C)[C@@]12C[C@@H](OC(=O)C3CO3)[C@@](C)(O1)[C@@H]1CC[C@@H](C)[C@H]1[C@@H]2OC(=O)/C=C/c1ccccc1` (some centres not stated), the growth in experiment [1] was 85.9%; in [2] it was 68.3%; in experiment [3] it was 83.9%; in experiment [4], 76.6%; in experiment [5] it was 101%; in [6] it was 72.8%. Also, the growth was 75.7% in experiment [7]; 95.5% in experiment [8]; 107% in experiment [9]; 107% in [10]; 105% in experiment [11]; 84% in [12]. Moreover, the growth in experiment [13] is 76.6%; in [14], 67%; in experiment [15], 67.2%; in experiment [16], 101%; in [17] it was 90.7%; in experiment [18], 74.7%. Also, the growth in experiment [19] was 101%.
Consider `Cn1c(=O)c2c(nc(N/N=C/c3ccccc3Cl)n2C)n(C)c1=O`, for which the growth is 94.4% in experiment [1]; 107% in experiment [2]; 116% in experiment [3]; 112% in [4]; 120% in experiment [5]; 83.1% in experiment [6]. Also, the growth in experiment [7] is 107%; in experiment [8], 97.8%; in [9], 113%; in experiment [10], 140%; in [11], 100%; in [12] it was 109%. The growth was 100% in [13]; 112% in experiment [14]; 124% in [15]; 101% in experiment [16]; 87.2% in [17]; 94.8% in experiment [18]. For the same compound, in [19], the growth is 103%.
